The test system of assay [1] is Wnt5a (protein binding on small-molecule microarray). The assay is described as follows: small molecules binding Wnt5a protein – biophysical, small-molecule microarray, 635/667 nm fluorescence, primary screen (AID 1142).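 Further: fluorescence read at 667 nm with signal to noise per printed feature.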 The following applies: 635 nm fluorescence, higher = more signal.
Assay [2] is described as follows: ATP-based viability of Huh7 replicon cells – cell-based, CellTiter-Glo luminescence, basal, 48 h, cytotoxicity control for HCV replication inhibitor project, primary screen (AID 1143).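 Further: Huh7 hepatoma cells carrying a hepatitis C replication reporter with no stimulus; test concentration not given here.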 The following applies: higher = more signal, called active from +8 up or from −8 down. Background: A replicon is a self-replicating genome or part of one, used to study replication in cells.

Assay [3] is described as follows: Pseudomonas biofilm growth suppression – PAO1 strain, BacTiter-Glo luminescence, LB-PBS, primary screen (AID 1144). The following applies: P. aeruginosa PAO1 biofilm, 12 h, higher = more signal.
Assay [4] in a line: basal CRE-LacZ reporter activity in PC12 – cell-based, unstimulated, primary screen (AID 1145). To be noted: no forskolin, luminescence, 4.5 h, higher = more signal, called active from +8 up or from −8 down.
The nature of assay [5]: forskolin-driven CRE-LacZ activity in PC12 – cell-based, CRE-LacZ reporter, forskolin-stimulated, primary screen (AID 1146).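 Further: PC12 cells with 6xCRE LacZ reporter stimulated by forskolin 10 µM; beta-galactosidase reporter signal reflecting CREB driven transcription.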 To be noted: luminescence, 4.5 h, higher = more signal, called active from +8 up or from −8 down.
The target in assay [6] is Streptavidin (Streptomyces avidinii) (UniProt P22629). The assay is described as follows: compounds binding control protein streptavidin – biophysical, small-molecule microarray, 635/667 nm fluorescence, artefact control for SMM compound annotation, primary screen (AID 1147).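 Further: signal reflects streptavidin binding to arrayed compounds as a control protein.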 To be noted: higher = more signal.
Assay [7] in a line: probe aInhba binding on compound microarray – biochemical, small-molecule microarray, 635/667 nm fluorescence, primary screen (AID 1148).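 Further: score merges 667nm spot fluorescence with signal-to-noise for antibody binding to printed compounds.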 The following applies: higher = more signal.
The target in assay [8] is Torsin-1A (Homo sapiens) (UniProt O14656). The assay is described as follows: TOR1A wild-type binding on microarray – cell lysate, small-molecule microarray, lysate, 635/667 nm, primary screen (AID 1149). The following applies: COS7 hTOR1A-WT lysate, 635 nm fluorescence, higher = more signal.
Assay [9] has the same target. The assay is described as follows: torsin A mutant lysate binding on microarrays – cell lysate, small-molecule microarray, COS7 lysate, 635/667 nm fluorescence, primary screen (AID 1150).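 Further: score pools 667 nm emission and signal to noise measuring lysate protein binding.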 To be noted: COS7 hTOR1A mutant lysate, 635 nm fluorescence, higher = more signal.
The subject of assay [10] is Sonic hedgehog protein (Shh). Put plainly: Sonic hedgehog microarray binding compounds – biochemical, small-molecule microarray, 635/667 nm fluorescence, primary screen (AID 1151).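 Further: Shh protein binding to compounds spotted on small-molecule microarray slides; score combines spot fluorescence intensity with signal-to-noise across triplicate slides.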 The following applies: 635 nm fluorescence, higher = more signal.
Assay [11] can be described thus: optical density shifts of acrAB sulA E. coli – strain DRC41, OD650, 48 h, E. coli filamentation inducer project, primary screen (AID 1152).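 Further: E. coli MC1000 strain DRC41 lacking acrAB efflux pump and sulA.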 To be noted: higher = more signal, called active from +8 up or from −8 down.
A short description of assay [12]: probe aLefty1 binding on compound microarray – biochemical, small-molecule microarray, 635/667 nm fluorescence, primary screen (AID 1153).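 Further: score merges spot fluorescence with signal-to-noise ratio from the scanned slide images.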 The following applies: higher = more signal.
A short description of assay [13]: plasmodial surface anion channel blockers, osmotic lysis – cell-based, P. falciparum Indochina, OD700, 1 h, primary screen (AID 1154). To be noted: P. falciparum Indochina infected RBC osmotic lysis, higher = more signal, called active from +8 up or from −8 down.
Assay [14] is described as follows: plasmodial surface anion channel blockers, osmotic lysis – cell-based, P. falciparum Indochina, OD700, 2 h, primary screen (AID 1155).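 Further: lysis reports solute entry through the parasite surface anion channel PSAC.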 The following applies: P. falciparum Indochina infected erythrocytes, higher = more signal, called active from +8 up or from −8 down.
A short description of assay [15]: changes in parasitized red cell lysis, either direction – P. falciparum Indochina, OD700, 3 h, PSAC antagonist project, primary screen (AID 1156). The following applies: P. falciparum-infected erythrocytes, osmotic lysis, higher = more signal, called active from +8 up or from −8 down.
Assay [16] can be described thus: plasmodial surface anion channel blockers, osmotic lysis – cell-based, P. falciparum Indochina, OD700, 18 h, primary screen (AID 1157). To be noted: P. falciparum Indochina infected erythrocytes, osmotic lysis OD700, 18 h; higher = more signal, called active from +8 up or from −8 down.
A short description of assay [17]: S6 kinase pathway phospho-S6 level changes – cell-based, A549, cytoblot, luminescence, serum-stimulated, primary screen (AID 1158).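 Further: serum-stimulated A549 lung adenocarcinoma cells; signal is phosphorylated S6 detected by cytoblot immunostaining with HRP secondary.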 The following applies: 5 h, higher = more signal.
The target of assay [18] is NADPH oxidase 2 (Homo sapiens) (UniProt P04839). Put plainly: compounds shifting NOX2 Amplex Red fluorescence – cell-based, HEK293-NOX2, PMA-stimulated, NOX inhibitor project, primary screen (AID 1159). Further: test concentration not given here. The following applies: 45 min, higher = more signal, called active from +8 up or from −8 down.
Assay [19] concerns the target NADPH oxidase 4 (Homo sapiens) (UniProt Q9NPH5). Put plainly: compounds shifting NOX4 Amplex Red fluorescence – cell-based, HEK293-NOX4, tetracycline-induced, NOX inhibitor project, primary screen (AID 1160). The following applies: HEK293-NOX4, Amplex Red H2O2 fluorescence, 45 min; higher = more signal, called active from +8 up or from −8 down.
Assay [20] addresses NADPH oxidase 5 (Homo sapiens) (UniProt Q96PH1). Put plainly: compounds shifting NOX5 Amplex Red fluorescence – cell-based, HEK293-NOX5, NOX inhibitor project, primary screen (AID 1161). To be noted: HEK293-NOX5, ionomycin, 45 min, higher = more signal.

Activity calls are given as the source filed them. Unless noted, how the calls were made is not given here.

Sequence of Streptavidin (Streptomyces avidinii) (P22629 whole entry, looked up): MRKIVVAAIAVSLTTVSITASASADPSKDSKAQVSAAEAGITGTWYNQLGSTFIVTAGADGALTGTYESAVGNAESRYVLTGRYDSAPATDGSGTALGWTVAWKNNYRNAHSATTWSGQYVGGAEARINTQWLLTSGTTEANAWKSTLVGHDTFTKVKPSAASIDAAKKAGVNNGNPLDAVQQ
Sequence of Torsin-1A (Homo sapiens) (O14656 whole entry, looked up): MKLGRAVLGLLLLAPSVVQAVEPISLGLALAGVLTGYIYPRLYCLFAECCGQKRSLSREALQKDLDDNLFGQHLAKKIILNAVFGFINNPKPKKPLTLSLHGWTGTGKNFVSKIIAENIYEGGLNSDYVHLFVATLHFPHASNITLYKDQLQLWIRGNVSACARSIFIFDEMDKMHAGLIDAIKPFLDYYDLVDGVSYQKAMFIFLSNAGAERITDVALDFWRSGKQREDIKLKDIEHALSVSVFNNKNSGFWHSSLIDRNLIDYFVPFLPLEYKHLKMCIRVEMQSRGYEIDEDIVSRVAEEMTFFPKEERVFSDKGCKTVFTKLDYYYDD
Sequence of NADPH oxidase 4 (Homo sapiens) (Q9NPH5 whole entry, looked up): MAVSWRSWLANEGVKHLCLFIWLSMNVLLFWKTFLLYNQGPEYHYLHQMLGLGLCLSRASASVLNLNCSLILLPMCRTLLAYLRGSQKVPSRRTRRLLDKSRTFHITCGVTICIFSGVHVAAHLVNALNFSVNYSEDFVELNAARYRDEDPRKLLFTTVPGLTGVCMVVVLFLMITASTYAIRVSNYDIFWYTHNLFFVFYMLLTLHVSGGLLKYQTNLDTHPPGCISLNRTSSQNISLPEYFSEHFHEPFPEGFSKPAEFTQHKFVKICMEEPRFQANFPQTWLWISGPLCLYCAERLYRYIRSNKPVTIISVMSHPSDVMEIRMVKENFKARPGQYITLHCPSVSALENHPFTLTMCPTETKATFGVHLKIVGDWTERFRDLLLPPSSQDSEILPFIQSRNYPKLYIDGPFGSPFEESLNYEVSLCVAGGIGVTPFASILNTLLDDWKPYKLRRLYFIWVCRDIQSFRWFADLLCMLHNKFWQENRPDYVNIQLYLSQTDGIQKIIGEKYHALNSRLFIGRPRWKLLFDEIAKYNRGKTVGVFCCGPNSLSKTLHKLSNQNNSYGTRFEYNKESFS
Sequence of NADPH oxidase 5 (Homo sapiens) (Q96PH1 whole entry, looked up): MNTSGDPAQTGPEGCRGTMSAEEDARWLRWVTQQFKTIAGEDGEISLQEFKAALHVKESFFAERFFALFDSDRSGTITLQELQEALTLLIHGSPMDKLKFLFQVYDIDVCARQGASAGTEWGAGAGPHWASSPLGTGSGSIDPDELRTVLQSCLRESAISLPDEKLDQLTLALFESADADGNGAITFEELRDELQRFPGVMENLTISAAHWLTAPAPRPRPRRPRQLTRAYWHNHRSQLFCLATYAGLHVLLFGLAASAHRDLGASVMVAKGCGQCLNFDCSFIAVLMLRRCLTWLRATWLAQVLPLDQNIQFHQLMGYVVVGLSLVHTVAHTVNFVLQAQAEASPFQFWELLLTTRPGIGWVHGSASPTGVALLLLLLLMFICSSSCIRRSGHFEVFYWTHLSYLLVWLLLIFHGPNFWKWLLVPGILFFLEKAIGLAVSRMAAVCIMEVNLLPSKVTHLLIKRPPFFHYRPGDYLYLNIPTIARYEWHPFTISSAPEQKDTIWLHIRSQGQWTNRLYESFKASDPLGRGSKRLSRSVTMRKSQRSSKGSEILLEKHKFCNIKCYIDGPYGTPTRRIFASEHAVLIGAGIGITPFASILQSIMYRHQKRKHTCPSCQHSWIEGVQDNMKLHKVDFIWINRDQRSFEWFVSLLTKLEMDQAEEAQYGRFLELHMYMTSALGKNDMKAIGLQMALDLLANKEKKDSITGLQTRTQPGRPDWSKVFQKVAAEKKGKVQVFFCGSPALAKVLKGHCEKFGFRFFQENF
Sequence of NADPH oxidase 2 (Homo sapiens) (P04839 whole entry, looked up): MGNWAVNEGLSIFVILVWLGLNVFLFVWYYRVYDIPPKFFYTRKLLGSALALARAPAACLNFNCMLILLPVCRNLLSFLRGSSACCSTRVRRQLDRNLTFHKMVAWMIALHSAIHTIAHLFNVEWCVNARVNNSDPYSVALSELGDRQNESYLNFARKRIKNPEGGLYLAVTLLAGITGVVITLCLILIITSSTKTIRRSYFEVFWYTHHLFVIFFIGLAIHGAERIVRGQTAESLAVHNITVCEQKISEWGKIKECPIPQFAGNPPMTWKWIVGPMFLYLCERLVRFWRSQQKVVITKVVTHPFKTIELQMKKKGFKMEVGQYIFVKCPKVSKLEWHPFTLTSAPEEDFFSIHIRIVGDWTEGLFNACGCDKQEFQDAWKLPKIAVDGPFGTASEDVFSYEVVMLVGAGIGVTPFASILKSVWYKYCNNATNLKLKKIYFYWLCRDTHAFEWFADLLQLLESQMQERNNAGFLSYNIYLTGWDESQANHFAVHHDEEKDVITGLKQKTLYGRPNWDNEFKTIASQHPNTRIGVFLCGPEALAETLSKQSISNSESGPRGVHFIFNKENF

Consider `CC(C)=CCCC(C)=CCON=C1C[C@@H](O)[C@@H](O)[C@@H]2[C@@H]3C(=O)N(Cc4ccc5c(c4)OCO5)C(=O)[C@@H]3CC[C@H]12`, for which the composite z-score was 0.352 in [1]; 0.133 in [6]; -0.0332 in assay [7]; 0.46 with Torsin-1A (Homo sapiens) [8]; 0.724 with Torsin-1A (Homo sapiens) [9]; 0.728 in assay [10]. Besides, the composite z-score in assay [12] is -0.202. Also, the z-score was -1.61 (inactive) in assay [2]; 0.802 (inactive) in assay [3]; -0.295 (inactive) in assay [4]; 0.489 (inactive) in assay [5]; -0.171 (inactive) in assay [11]; 11.1 (active) in assay [13]. Further, the z-score was 1.73 (inactive) in [14]; 1.64 (inactive) in [15]; 0.844 (inactive) in [16]; -0.429 in assay [17]; -0.344 (inactive) in [18]; -2.35 (inactive) in assay [19]. In assay [20], the z-score was -4.13.
As for `CCc1cc2c(nc1CC)CCN(CCC(C)=NOC(C)CN1CCCCc3nc(C)c(C)cc31)C2` (stereo not given), the composite z-score in assay [1] was 0.393; in assay [6] it was 0.88; in [7], 0.0713; with Torsin-1A (Homo sapiens) [8] it was 2.23; with Torsin-1A (Homo sapiens) [9] it was 1.08; in assay [10], 1.58. This compound also showed a composite z-score in assay [12] of 0.131. Also, the z-score is -3.02 (inactive) in assay [2]; 0.227 (inactive) in assay [3]; 2.08 (inactive) in assay [4]; 0.633 (inactive) in assay [5]; -1.74 (inactive) in assay [11]; 5.84 (inactive) in assay [13]. Also, the z-score was 0.499 (inactive) in [14]; 1.54 (inactive) in assay [15]; 0.539 (inactive) in assay [16]; -0.408 in [17]; -3.06 (inactive) in [18]; -3.1 (inactive) in assay [19]. In addition, the z-score in assay [20] was -2.84.
As to `CC(C)CON=C1C[C@@H](O)[C@@H](O)[C@@H]2[C@@H]3C(=O)N(C(C)(C)C)C(=O)[C@@H]3CC[C@@H]12`, the composite z-score was 0.167 in assay [1]; 0.0099 in assay [6]; -0.261 in assay [7]; 3.07 with Torsin-1A (Homo sapiens) [8]; 3.23 with Torsin-1A (Homo sapiens) [9]; 1.28 in [10]. Moreover, in assay [12], the composite z-score was -0.268. Besides, the z-score was -2.95 (inactive) in [2]; -0.811 (inactive) in [3]; 1.7 (inactive) in [4]; 0.549 (inactive) in assay [5]; -1.53 (inactive) in assay [11]; 0.778 (inactive) in assay [13]. The z-score in assay [14] is -0.692 (inactive); in assay [15], 0.695 (inactive); in assay [16], -2.29 (inactive); in assay [17], 1.13; in assay [18] it was 0.571 (inactive); in assay [19], -0.75 (inactive). In addition, the z-score in assay [20] is -2.22.
As to `C=CC[C@@H]1C=CC(ON=C(C)C)[C@@H](CO)O1` (stereo not given in full), the composite z-score is -0.174 in assay [1]; 0.543 in assay [6]; 0.0357 in assay [7]; 0.193 with Torsin-1A (Homo sapiens) [8]; -0.611 with Torsin-1A (Homo sapiens) [9]; -0.117 in assay [10]. The compound further gave a composite z-score in assay [12] of -0.147. Besides, the z-score in assay [2] was 0.28 (inactive); in [3], 0.0414 (inactive); in assay [4], -1.13 (inactive); in assay [5], -0.92 (inactive); in assay [11], -1.85 (inactive); in assay [13] it was 0.42 (inactive). The z-score was 0.81 (inactive) in assay [14]; -0.316 (inactive) in [15]; 0.195 (inactive) in assay [16]; -0.0323 in assay [17]; -0.202 (inactive) in [18]; -0.173 (inactive) in assay [19]. Further, the z-score in [20] amounted to 0.264.

The record behind these values is PubChem BioAssay.
